{"source": "PubChem BioAssay AID449768", "about": "(Vanderbilt High Throughput Screening Facility, 2010)", "note": "Out of some 110,000 compounds screened, about 1,400 (1.3%) were called active. The sample as a whole holds a higher share of actives than the screen did. Unmarked numbers belong to inactive results.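 How the source made its calls: active means Z score or B-score, a plate-position-corrected score, falls beyond the plate's 99.7% confidence bounds, in either direction; inactive means both scores lie inside the 99.7% bounds.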"}
{"target": "Sodium-dependent dopamine transporter (Homo sapiens) (UniProt Q01959)", "sequence (Q01959 whole entry, looked up)": "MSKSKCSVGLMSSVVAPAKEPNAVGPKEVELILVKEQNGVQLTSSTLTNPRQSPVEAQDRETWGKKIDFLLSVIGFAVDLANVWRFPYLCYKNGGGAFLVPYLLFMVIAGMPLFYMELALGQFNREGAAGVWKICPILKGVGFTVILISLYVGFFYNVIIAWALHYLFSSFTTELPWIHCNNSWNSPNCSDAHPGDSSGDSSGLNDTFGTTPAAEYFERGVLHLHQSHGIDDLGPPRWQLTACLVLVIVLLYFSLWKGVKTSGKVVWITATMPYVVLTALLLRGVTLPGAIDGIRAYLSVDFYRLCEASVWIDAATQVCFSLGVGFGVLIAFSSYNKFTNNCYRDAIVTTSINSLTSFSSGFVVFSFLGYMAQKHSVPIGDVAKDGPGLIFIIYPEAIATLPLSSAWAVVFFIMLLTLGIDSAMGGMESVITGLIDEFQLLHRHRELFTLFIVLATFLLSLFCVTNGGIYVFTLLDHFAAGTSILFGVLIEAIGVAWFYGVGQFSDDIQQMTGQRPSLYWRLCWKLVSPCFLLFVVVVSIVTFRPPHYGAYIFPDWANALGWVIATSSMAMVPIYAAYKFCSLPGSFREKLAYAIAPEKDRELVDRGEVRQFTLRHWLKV", "assay": "changed hDAT dopamine uptake under cocaine IC80, either direction, primary screen, cocaine antagonist project, cell-based, LLC-PK1 hDAT, [14C]-dopamine uptake, MLSMR (AID 449768);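 further: scored against the spread of the other compound wells on the same plate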", "settings": "LLC-PK1 hDAT cells, [14C]-dopamine uptake with cocaine IC80; at 10 µM; actives deviate in either direction"}
{"compound": "COc1ccc(CN2[C@@H](CC(=O)O)c3cc(F)ccc3S2(=O)=O)cc1", "B-score": 1.13}
{"compound": "CCOC(=O)C1=C(C)NC(C)=C(C(=O)OCC)C1c1ccccn1", "B-score": -1.62}
{"compound": "Cc1ccc(NC(=O)CCN2CCc3ccccc3C2)cc1", "B-score": "2.16 (active)"}
{"compound": "Cc1ccc2nc(NC(=O)C3CCN(S(=O)(=O)c4ccc5c(c4)oc(=O)n5C)CC3)sc2c1", "B-score": -0.00508}
{"compound": "COC(=O)CCCCCN1C(=O)NC(c2ccc(-c3ccccc3)cc2)C(C(=O)OCc2ccccc2)=C1C", "note": "(stereo not given)", "B-score": "-5.33 (active)"}
{"compound": "CCOC(=O)N1CCN(C(=O)c2ccc(S(=O)(=O)c3ccc(C)cc3)c(NC(C)=O)c2)CC1", "B-score": "-7.14 (active)"}
{"compound": "COc1ccc2c(c1)CCNC2Cc1ccc(OC)c(O)c1", "note": "(stereo not given)", "B-score": -0.654}
{"compound": "CCCOc1ccccc1C1CC(=O)Nc2cc3c(cc21)OCO3", "note": "(stereo not given)", "B-score": -1.06}
{"compound": "O=C(COc1ccccc1)NCc1ccc2c(c1)OCO2", "B-score": -0.475}
{"compound": "COc1cc2c(cc1OC)CN(C(=O)c1cc(=O)c3ccccc3o1)CC2", "B-score": "3.91 (active)"}
{"compound": "Cn1ccnc1-c1nnn(-c2ccc(F)cc2)n1", "B-score": -0.732}
{"compound": "C[C@]1(C(=O)NCCc2c[nH]c3ccccc23)C=C[C@@H](Cc2ccccc2)N1C(=O)c1ccccc1", "B-score": "2.48 (active)"}
{"compound": "COc1ccc2nc(NC(=O)c3ccc(Br)s3)sc2c1", "B-score": "-2.65 (active)"}
{"compound": "CCOC(=O)c1ccc(NC(=O)c2c(NCc3ccccc3)[nH]c(=O)[nH]c2=O)cc1", "B-score": -0.0313}
{"compound": "CCSc1nc2c(c(=O)[nH]1)C(c1cccnc1)C(C(=O)OC(C)C)=C(C)N2", "note": "(stereo not given)", "B-score": "2.12 (active)"}
{"compound": "CNC(=O)CN1C(=O)c2ccccc2S1(=O)=O", "B-score": -0.143}
{"compound": "CC1(c2nnc(-c3ccncc3)o2)CC(c2cccnc2)=NO1", "note": "(stereo not given)", "B-score": -0.313}
{"compound": "CCOC(=O)CNC(=O)CSc1nnc(COc2ccc(Cl)cc2)n1CC", "B-score": 0.0208}
{"compound": "NC(=O)[C@H]1CC2(CC(c3cccc(NC(=O)[C@H]4CCC(=O)N4)c3)=NO2)CN1C(=O)c1ccccc1C(=O)c1ccccc1", "note": "(stereo not given in full)", "B-score": -0.797}
{"compound": "O=C(CCNS(=O)(=O)c1ccccc1C(F)(F)F)NCc1ccc2c(c1)OCO2", "B-score": "-3.26 (active)"}
{"compound": "Cc1noc(C)c1CSCC(=O)Nc1nc2ccc(Oc3ccccc3)cc2s1", "B-score": "3.18 (active)"}
{"compound": "CC1(OC(=O)CCc2ccccc2)C(=O)C=C2C=C(c3ccc(C#N)cc3)N(CCc3ccccn3)C=C2C1=O", "note": "(stereo not given)", "B-score": -1.62}
{"compound": "COc1ccc(NC(=O)c2ccc(OC)cc2)cc1", "B-score": -1.02}
{"compound": "COC(=O)c1ccc(NC(=O)C23CC4CC(C2)CC(n2cnc(Cl)n2)(C4)C3)cc1", "B-score": -1.17}
{"compound": "N#CCc1c(C#N)c(N)nc(N2CCCC2)c1C#N", "B-score": -0.528}
{"compound": "CCOc1ccc(-c2nnn(CC(=O)N3CCN(c4ccc(OC)cc4)CC3)n2)cc1OCC", "B-score": -0.869}
{"compound": "CN1CCN(C(=O)C2=C[C@H](c3ccc4c(c3)OCO4)C[C@H](OCc3ccc(CO)cc3)O2)CC1", "B-score": 0.0245}
{"compound": "COC(=O)c1ccc(C(NC(=O)OCc2ccccc2)/C(F)=C/[C@@H](C)C(=O)O)cc1", "note": "(stereo not given in full)", "B-score": -0.297}
{"compound": "CCOC(=O)/C=C/CN(C(=O)OC(C)(C)C)S(=O)(=O)N1CC=CC1", "B-score": -1.8e-05}
{"compound": "COC(=O)Nc1c(C)n(C)n(-c2ccccc2)c1=O", "B-score": 0.348}
{"compound": "NC(=O)CC[C@@H]1NC(=O)[C@H](CO)NC(=O)c2cc([N+](=O)[O-])cc(I)c2NCC[C@@H](C(N)=O)NC1=O", "B-score": -0.848}
{"compound": "CCCc1nnc(NC(=O)CN2C(=O)c3ccccc3S2(=O)=O)s1", "B-score": -0.746}
{"compound": "CCOC(=O)c1sc(N(Cc2ccccc2)C(=O)CN2C(=O)CN(C)C2=O)nc1C", "B-score": "4.19 (active)"}
{"compound": "C#CCOCCOCCOCCNc1nc(N2CCN(C(=O)[C@H](CCC(=O)O)n3cc(C(N)CO)nn3)CC2)nc(N2CCN(C(=O)[C@H](CCCCN)n3cc(C(N)[C@H](C)CC)nn3)CC2)n1", "note": "(stereo not given in full)", "B-score": -0.0414}
{"compound": "COC(C[C@@H](O)C[C@H](O)[C@H](C)OCc1ccccc1)OC", "B-score": 0.0993}
{"compound": "CCC(=O)Nc1cccc(C2=NOC3(C2)C[C@@H](C(N)=O)N(C(=O)c2cc([N+](=O)[O-])cc([N+](=O)[O-])c2C)C3)c1", "note": "(stereo not given in full)", "B-score": -0.0284}
{"compound": "Cc1ccc(CNC(=O)c2ccc3c(c2)S(=O)(=O)c2ccccc2C3=O)cc1", "B-score": 0.00832}
{"compound": "CC(C)CC(CO)N1CCN(C(=O)c2ccc(Cl)cc2Cl)CCC1=O", "note": "(stereo not given)", "B-score": -0.933}
{"compound": "NC1=NC[C@@H](Cc2ccc(O)cc2)N1CC1CCCCC1", "B-score": 0.203}
{"compound": "COc1cc2[nH]c(=O)n(CCC(=O)NC3CCN(Cc4ccccc4)CC3)c(=O)c2cc1OC", "B-score": "3.31 (active)"}
{"compound": "C#CCOCCOCCOCCNc1nc(N2CCN(C(=O)[C@H](CCC(=O)O)n3cc(C(N)CO)nn3)CC2)nc(N2CCN(C(=O)[C@H](Cc3ccc(O)cc3)n3cc(C(N)[C@H](C)CC)nn3)CC2)n1", "note": "(stereo not given in full)", "B-score": -0.199}
{"compound": "O=C(NCCC1=CCCCC1)C1CCN(Cc2cnn(-c3ccccc3)c2-n2cccc2)CC1", "B-score": "3.85 (active)"}
{"compound": "O=C(CCCCCn1c(=O)[nH]c2ccccc2c1=O)NCCc1c[nH]c2ccccc12", "B-score": 0.015}
{"compound": "Cc1nc(-c2ccccc2)sc1C1(C)CC(c2cccnc2)=NO1", "note": "(stereo not given)", "B-score": 0.641}
{"compound": "Cc1ccc(/C=N/NC(=O)C2=NNC(c3ccccc3)(c3ccccc3)C2)c(O)c1", "B-score": -0.164}
{"compound": "CCOc1cc(-c2noc(CCC(=O)N3CCOCC3)n2)ccc1OC", "B-score": "2.65 (active)"}
{"compound": "CCOC(=O)c1ccc(N2C(=O)CC(N(C)Cc3ccccc3)C2=O)cc1", "note": "(stereo not given)", "B-score": -0.402}
{"compound": "CCc1nnc(SCc2cccc(F)c2)nc1CC", "B-score": -0.0254}
{"compound": "CCCCCC(=O)Nc1ccc2oc(-c3ccncc3)nc2c1", "B-score": 1.15}
{"compound": "CCOc1cc2[nH]c(=O)n(CCC(=O)NCc3ccc(OC)cc3)c(=O)c2cc1OCC", "B-score": -0.216}
{"compound": "CC(=O)N[C@H]1[C@H]([C@H](O)[C@H](O)CO)OC(C(=O)O)=C[C@@H]1O", "B-score": 0.169}
{"compound": "O=C(Nc1ccc(S(=O)(=O)N2CCc3ccccc3C2)cc1)c1ccccc1", "B-score": -0.732}
{"compound": "CC(=O)Oc1ccc(C(=O)Nc2nccs2)cc1", "B-score": -1.53}
{"compound": "CC(C)=CCc1c(O)c(CC=C(C)C)c2occ(-c3ccc(O)cc3)c(=O)c2c1O", "B-score": 1.79}
{"compound": "CC(=O)Nc1sc2c(c1C(c1cccc(F)c1)N1CCN(CCO)CC1)CCCC2", "note": "(stereo not given)", "B-score": 0.298}
{"compound": "COc1ccc(CNC(=O)C2(CC3CC(c4ccccc4)=NO3)CCN(C(=O)c3cccc(O)c3)CC2)cc1", "note": "(stereo not given)", "B-score": 0.0185}
{"compound": "C[C@H]1CC[C@]2(O[C@@H](CCO)C[C@@H](O)[C@@H]2O)O1", "B-score": 0.279}
{"compound": "Cc1ccc(Cn2nnc3c(=O)n(CC(=O)N4CCCCC4)cnc32)cc1", "B-score": 0.247}
{"compound": "O=C1N[C@@H](Cc2ccccc2)C(=O)N2[C@@H]3N(S(=O)(=O)c4ccc(F)cc4)c4ccccc4[C@]3(Br)C[C@@H]12", "B-score": 1.04}
{"compound": "Cc1cc(C)cc(N(C(C)C(=O)Nc2c(C)n(C)n(-c3ccccc3)c2=O)S(C)(=O)=O)c1", "note": "(stereo not given)", "B-score": -0.551}
{"compound": "CCc1ccc2ncc(C(=O)c3ccccc3)c(N3CCOCC3)c2c1", "B-score": "2.66 (active)"}
{"compound": "O=C1N[C@H](Cc2ccccc2)C(=O)N[C@H]1Cc1cn(S(=O)(=O)c2ccccc2)c2ccccc12", "B-score": -1.21}
{"compound": "NC(=O)CC(NC(=O)Cc1cccc2ccccc12)c1ccc(NCc2cc(F)ccc2F)c([N+](=O)[O-])c1", "note": "(stereo not given)", "B-score": 0.0495}
{"compound": "CCOC(=O)c1c(C2CC2)csc1NC(=O)CSCc1c(C)noc1C", "B-score": 0.395}
{"compound": "CC(=O)Nc1cc(C(=O)O)ccc1S(=O)(=O)c1ccc(Cl)cc1", "B-score": -0.803}
{"compound": "COC(=O)C(C)n1cnc2c(nnn2-c2cccc(Cl)c2)c1=O", "note": "(stereo not given)", "B-score": -0.668}
{"compound": "CC(=O)Nc1ccc(NC(=O)c2sc3nc4c(c(-c5ccc(C)cc5)c3c2N)CCC4)cc1", "B-score": -0.372}
{"compound": "COC(=O)c1ccc(C(=O)OC)c(NC(=S)N2CCCCC2)c1", "B-score": 0.301}
{"compound": "CNC(=O)c1[nH]cnc1C(=O)N[C@@H](CC(C)C)C(=O)OC(C)(C)C", "B-score": 0.0376}
{"compound": "c1ccc2[nH]c(-c3nc4ccccc4[nH]3)nc2c1", "B-score": 0.0135}
{"compound": "COC(=O)C1=C(C(=O)OC)[C@@H]2N(C)c3ccccc3[C@@]23C[C@@H](C(=O)OC)N(C(C)=O)C3=N1", "B-score": -0.544}
{"compound": "COC(=O)CCCC1=CC2=CC(=O)C(C)(OC(=O)c3cccs3)C(=O)C2=CN1CC1CC1", "note": "(stereo not given)", "B-score": -0.726}
{"compound": "Cc1cc(C)n(-c2nnc(C)n2NC(=O)c2cccc(Cl)c2)n1", "B-score": "-8.7 (active)"}
{"compound": "C=CCSc1nnc2c(n1)-c1cccc3cccc-2c13", "B-score": 0.0257}
{"compound": "Cc1ccc(N2CCN(S(=O)(=O)c3ccc(F)cc3)CC2)c(C)c1", "B-score": 0.000185}
{"compound": "Cc1ccc(S(=O)(=O)Oc2ccc(/C=N/NC(=O)c3c(Cl)cnn3C)cc2)cc1", "B-score": "-7.83 (active)"}
{"compound": "O=C(Nc1ccccc1F)c1cc(S(=O)(=O)N2CCCCC2)cs1", "B-score": 0.695}
{"compound": "COc1ccccc1NC(=O)CSc1nnc(C)n1CC1CCCO1", "note": "(stereo not given)", "B-score": -0.675}
{"compound": "c1ccc(-n2ncc3c(N4CCCC4)ncnc32)cc1", "B-score": 0.432}
{"compound": "COC(C[C@@H]1O[C@@H]1C(=O)[C@@H](C)OCc1ccccc1)OC", "B-score": -1.68}
{"compound": "CCO[C@H]1OC(C(=O)N2CCN(Cc3ccccc3)CC2)=C[C@@H](c2cn(C(C)=O)c3ccccc23)[C@@H]1CCCO", "B-score": -0.181}
{"compound": "Cc1nnc2sc(-c3ccco3)nn12", "B-score": -0.595}
{"compound": "CC1=C(N2CCN(c3ncccn3)CC2)CCC1=O", "B-score": 0.343}
{"compound": "CC(NC(=O)Nc1ccccc1)C(c1cccs1)N1CCN(c2ccccc2)CC1", "note": "(stereo not given)", "B-score": -0.314}
{"compound": "COc1cccc(/C=N/NC(=O)c2cccc([N+](=O)[O-])c2)c1OS(=O)(=O)c1ccc(C)cc1", "B-score": -0.0993}
